# Measurements: the supplement of paper PMC9262897, “Low-cost anti-mycobacterial drug discovery using engineered E. coli” (Nature Communications, 2022)
# Where a name gives a salt, the structure may show the parent alone. ± gives the standard deviation of the averaged measurements.
# Tested on: E. coli TESEC Mtb DapB
# Assay: growth (OD600 after 10 h); higher = more growth (less inhibition)
# Conditions: arabinose induction (level): High; compound 0.1 mM; raw OD600 reference: median of DMSO wells […], cell-free background 0.041
# Method: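 TESEC E. coli strains in which the native enzyme is deleted and replaced by arabinose-inducible Mtb Asd, DapB, CysH or TrpD, each grown in its selective medium. Strains were screened against the Prestwick library at 0.1 mM and 1% DMSO in 384-well format at low and high arabinose induction. Growth is read as OD600 after 10 h in triplicate.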
row,Structure (SMILES),growth
1,O=C(O)c1ccccc1Nc1cccc(C(F)(F)F)c1 [Flufenamic acid],0.117 ± 0.0058
2,CC(=O)SCC(Cc1ccccc1)C(=O)NCC(=O)OCc1ccccc1 (stereo not given) [Racecadotril],0.172 ± 0.012
3,CCOCCn1c(N2CCCN(C)CC2)nc2ccccc21 [Emedastine],0.205 ± 0.018
4,COCCCOc1ccnc(C[S+]([O-])c2nc3ccccc3[nH]2)c1C (stereo not given) [Rabeprazole Sodium salt],0.176 ± 0.021
5,CN1C(C(=O)Nc2ccccn2)=C(O)c2ccccc2S1(=O)=O [Piroxicam],0.181 ± 0.015
6,CCN(CC)CCNC(=O)c1ccc(N)cc1 [Procainamide hydrochloride],0.192 ± 0.015
7,CN(C)C(=O)C(CCN1CCC(O)(c2ccc(Cl)cc2)CC1)(c1ccccc1)c1ccccc1 [Loperamide hydrochloride],0.0489 ± 0.00058
8,CC(=O)O[C@H]1C(=O)[C@@]2(C)[C@H]([C@H](OC(=O)c3ccccc3)[C@]3(O)C[C@H](OC(=O)[C@H](O)[C@@H](NC(=O)c4ccccc4)c4ccccc4)C(C)=C1C3(C)C)[C@]1(OC(C)=O)CO[C@@H]1C[C@@H]2O [Paclitaxel],0.209 ± 0.006
9,O=P(O)(O)C(Cl)(Cl)P(=O)(O)O [Clodronate],0.223 ± 0.024
10,NCCC[C@H](N)CC(=O)N[C@H]1CNC(=O)[C@H]([C@H]2C[C@H](O)NC(N)=N2)NC(=O)/C(=C/NC(N)=O)NC(=O)[C@H](CO)NC(=O)[C@H](CO)NC1=O [Viomycin sulfate],0.169 ± 0.0056
11,O=c1[nH]c(=O)n([C@H]2C[C@H](O)[C@@H](CO)O2)cc1C(F)(F)F [Trifluridine],0.164 ± 0.006
12,CNCCC=C1c2ccccc2CCc2ccccc21 [Nortriptyline hydrochloride],0.185 ± 0.025
13,Cn1c(=O)c2c(ncn2CC(=O)O)n(C)c1=O [Acefylline],0.196 ± 0.0038
14,CC[C@@H]1C(=O)OC[C@@H]1Cc1cncn1C [Pilocarpine nitrate],0.199 ± 0.016
15,NC1CCN(c2c(F)cc3c(=O)c(C(=O)O)cn(C4CC4)c3c2Cl)C1 (stereo not given) [Clinafloxacin],0.0489 ± 0.0013
16,C[C@@H]1CN(c2c(F)c(N)c3c(=O)c(C(=O)O)cn(C4CC4)c3c2F)C[C@H](C)N1 [Sparfloxacin],0.0488 ± 0.00061
17,c1ccc(C2CN3CCSC3=N2)cc1 (stereo not given) [Tetramisole hydrochloride],0.203 ± 0.02
18,Clc1ccc2nsnc2c1NC1=NCCN1 [Tizanidine HCl],0.216 ± 0.032
19,O=C(c1ccc(F)cc1)C1CCN(CCn2c(=O)[nH]c3ccccc3c2=O)CC1 [Ketanserin tartrate hydrate],0.203 ± 0.02
20,O=P(O)(O)C(O)(Cn1ccnc1)P(=O)(O)O [Zoledronic acid hydrate],0.193 ± 0.0053

# Same assay, conditions: arabinose induction (level): Low; compound 0.1 mM; raw OD600 reference: median of DMSO wells 0.227, cell-free background 0.041
row,Structure (SMILES),growth
1,O=C(O)c1ccccc1Nc1cccc(C(F)(F)F)c1 [Flufenamic acid],0.181 ± 0.046
2,CC(=O)SCC(Cc1ccccc1)C(=O)NCC(=O)OCc1ccccc1 (stereo not given) [Racecadotril],0.24 ± 0.023
3,CCOCCn1c(N2CCCN(C)CC2)nc2ccccc21 [Emedastine],0.211 ± 0.019
4,COCCCOc1ccnc(C[S+]([O-])c2nc3ccccc3[nH]2)c1C (stereo not given) [Rabeprazole Sodium salt],0.207 ± 0.0085
5,CN1C(C(=O)Nc2ccccn2)=C(O)c2ccccc2S1(=O)=O [Piroxicam],0.227 ± 0.068
6,CCN(CC)CCNC(=O)c1ccc(N)cc1 [Procainamide hydrochloride],0.201 ± 0.0082
7,CN(C)C(=O)C(CCN1CCC(O)(c2ccc(Cl)cc2)CC1)(c1ccccc1)c1ccccc1 [Loperamide hydrochloride],0.0571 ± 0.017
8,CC(=O)O[C@H]1C(=O)[C@@]2(C)[C@H]([C@H](OC(=O)c3ccccc3)[C@]3(O)C[C@H](OC(=O)[C@H](O)[C@@H](NC(=O)c4ccccc4)c4ccccc4)C(C)=C1C3(C)C)[C@]1(OC(C)=O)CO[C@@H]1C[C@@H]2O [Paclitaxel],0.279 ± 0.059
9,O=P(O)(O)C(Cl)(Cl)P(=O)(O)O [Clodronate],0.212 ± 0.024
10,NCCC[C@H](N)CC(=O)N[C@H]1CNC(=O)[C@H]([C@H]2C[C@H](O)NC(N)=N2)NC(=O)/C(=C/NC(N)=O)NC(=O)[C@H](CO)NC(=O)[C@H](CO)NC1=O [Viomycin sulfate],0.226 ± 0.031
11,O=c1[nH]c(=O)n([C@H]2C[C@H](O)[C@@H](CO)O2)cc1C(F)(F)F [Trifluridine],0.174 ± 0.0024
12,CNCCC=C1c2ccccc2CCc2ccccc21 [Nortriptyline hydrochloride],0.195 ± 0.04
13,Cn1c(=O)c2c(ncn2CC(=O)O)n(C)c1=O [Acefylline],0.207 ± 0.021
14,CC[C@@H]1C(=O)OC[C@@H]1Cc1cncn1C [Pilocarpine nitrate],0.222 ± 0.023
15,NC1CCN(c2c(F)cc3c(=O)c(C(=O)O)cn(C4CC4)c3c2Cl)C1 (stereo not given) [Clinafloxacin],0.0481 ± 0.00067
16,C[C@@H]1CN(c2c(F)c(N)c3c(=O)c(C(=O)O)cn(C4CC4)c3c2F)C[C@H](C)N1 [Sparfloxacin],0.04823 ± 0.00038
17,c1ccc(C2CN3CCSC3=N2)cc1 (stereo not given) [Tetramisole hydrochloride],0.252 ± 0.035
18,Clc1ccc2nsnc2c1NC1=NCCN1 [Tizanidine HCl],0.222 ± 0.022
19,O=C(c1ccc(F)cc1)C1CCN(CCn2c(=O)[nH]c3ccccc3c2=O)CC1 [Ketanserin tartrate hydrate],0.251 ± 0.056
20,O=P(O)(O)C(O)(Cn1ccnc1)P(=O)(O)O [Zoledronic acid hydrate],0.279 ± 0.069
